Measured values reported in the supplement of paper PMC3334620.
Over roughly 33,000 sequences, “E-score (-0.5 to 0.5)” has its median near -0.041; the highest 2% begin near 0.37. This is one part of a sample in which the highest values are shown more often than they occur.

molecular target: T1, Ecm22 (UniProt Q05958); assay: PBM E-score (8-mer binding enrichment) (E-score (-0.5 to 0.5)); higher = stronger / more preferred TF binding; details: protein concentration: 200 nM; construct: GST-full length
T1 sequence: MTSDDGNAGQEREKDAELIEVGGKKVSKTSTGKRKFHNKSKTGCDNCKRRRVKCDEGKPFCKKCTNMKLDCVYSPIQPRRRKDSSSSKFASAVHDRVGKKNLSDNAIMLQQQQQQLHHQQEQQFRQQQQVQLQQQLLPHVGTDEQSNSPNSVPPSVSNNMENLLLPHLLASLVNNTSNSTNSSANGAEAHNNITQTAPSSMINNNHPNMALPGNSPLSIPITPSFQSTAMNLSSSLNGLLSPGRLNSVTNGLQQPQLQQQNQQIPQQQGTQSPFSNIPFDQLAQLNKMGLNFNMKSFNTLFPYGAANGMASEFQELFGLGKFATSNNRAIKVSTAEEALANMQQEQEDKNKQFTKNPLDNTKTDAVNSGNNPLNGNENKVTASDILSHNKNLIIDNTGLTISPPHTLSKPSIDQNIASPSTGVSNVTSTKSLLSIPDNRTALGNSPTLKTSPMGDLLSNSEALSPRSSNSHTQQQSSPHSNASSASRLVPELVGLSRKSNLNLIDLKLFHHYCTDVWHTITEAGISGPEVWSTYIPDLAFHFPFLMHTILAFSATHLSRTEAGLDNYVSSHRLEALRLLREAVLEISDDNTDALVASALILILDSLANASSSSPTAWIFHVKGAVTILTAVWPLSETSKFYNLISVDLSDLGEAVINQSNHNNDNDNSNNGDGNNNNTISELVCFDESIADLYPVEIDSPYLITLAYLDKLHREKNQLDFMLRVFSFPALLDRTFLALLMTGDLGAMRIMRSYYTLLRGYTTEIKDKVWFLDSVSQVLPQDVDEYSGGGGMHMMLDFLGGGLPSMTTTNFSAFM
Protocol: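 Universal 'all 10-mer' protein binding microarrays (Agilent AMADID 015681) probed with GST-tagged S. cerevisiae TFs (full-length or DBD) made by in vitro transcription/translation (PURExpress), about 100-200 nM. Bound TF was detected with fluorescent anti-GST. Each ungapped 8-mer (which stands for itself and its reverse complement) is scored by the PBM enrichment score (E-score), a modified Wilcoxon-Mann-Whitney statistic from -0.5 to +0.5, computed with the Universal PBM Analysis Suite. Scale: above 0.35 generally sequence-specific binding.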

Row | Sequence | PBM E-score
1 | ACTTACGA | 0.393
2 | AATTCAGT | -0.189
3 | AAAGGTCG | 0.00556
4 | CATAGGAC | -0.091
5 | TGAATTAA | 0.099
6 | GTCTGGTA | 0.00642
7 | GCGAGCTA | 0.248
8 | AGGTCGTG | -0.13
9 | AGTACGCA | -0.0459
10 | AGAGGGTA | -0.0925
11 | CGTTTAAC | 0.465
12 | AATCGTTG | 0.165
13 | CACGATCA | -0.00633
14 | AATCGCCC | -0.0815
15 | GTTACGGA | 0.233
16 | CCGGAGGA | -0.171
17 | AGTTCCGC | 0.09
18 | AACAGGTA | -0.0274
19 | GCATCCGC | -0.18
20 | CTAATGAG | -0.0357
21 | AGATCGAA | -0.0769
22 | AGAGACAT | -0.195
23 | GTCCAGCA | -0.169
24 | AGCAACGA | 0.407
25 | AACAGTTA | -0.1
26 | GGGTCCTA | -0.218

Row | Sequence | PBM E-score
27 | CGATCGTC | 0.104
28 | CGGTACAA | 0.214
29 | GGGTACCA | -0.317
30 | CGCGGTAA | 0.191
31 | CGTCGTAG | 0.406
32 | ACGTATGA | 0.17
33 | GCGGTATA | -0.0371
34 | AACGCATT | 0.0189
35 | ACGAGCGA | 0.409
36 | CACGAGAG | 0.0712
37 | CCGACGCA | 0.00712
38 | ACGCAGAT | 0.194
39 | AAACGGCA | 0.294
40 | CACGTACC | 0.285
41 | ACTACGAA | 0.25
42 | GCTGTCTA | -0.0813
43 | AAACGGAC | 0.307
44 | AAGGTACC | -0.0364
45 | GACGTTCA | 0.0272
46 | ATTCTCAG | -0.308
47 | CGTACGCA | 0.36
48 | AGTACGTA | 0.283
49 | AGTATGGA | -0.115
50 | ATCTCCTC | -0.0702
51 | ACATGGGG | -0.282
52 | TCGTATCA | 0.463

Row | Sequence | PBM E-score
53 | AAACGGTA | 0.287
54 | CAAACGAG | 0.463
55 | ATGTACGA | 0.477
56 | AACGACAG | 0.412
57 | ACAGGTCC | -0.142
58 | ACGGTTTA | 0.0698
59 | GACCAGGC | -0.228
60 | AACGATCA | 0.346
61 | GAAGTGTC | -0.055
62 | GCGAGGTA | 0.285
63 | ATTGTACA | -0.0596
64 | GGCATTCA | -0.0839
65 | CGTTAAAC | 0.392
66 | AACGAGTT | 0.41
67 | ACGAAGCA | 0.378
68 | CGGATACG | 0.386
69 | CAGGCTTA | -0.245
70 | GTTACACA | -0.0371
71 | AGAGGGGG | -0.0644
72 | ACTTACGC | -0.137
73 | AATGCAGC | -0.147
74 | CATGCGGG | -0.05
75 | TGAAGTCA | -0.133
76 | CTAGTTAA | -0.153
77 | AGTAAACA | 0.0411
78 | AGCGTCCC | -0.145

Row | Sequence | PBM E-score
79 | GTTTCGTA | 0.44
80 | ACGGTTGA | 0.0702
81 | CTCAACCC | -0.14
82 | GGTTTAAC | 0.0725
83 | CCGCGCTA | 0.0135
84 | ACCTCACA | -0.106
85 | GTGTCGTA | 0.445
86 | AGCTCGTA | 0.477
87 | AAACGACA | 0.467
88 | CCTCGGAC | 0.246
89 | GCGAGCGA | 0.31
90 | ATAAATTA | 0.326
91 | GACGACGC | 0.145
92 | CGTACGAA | 0.448
93 | CGTACATA | 0.414
94 | AAGGAGGC | -0.319
95 | CGCTCGGA | 0.252
96 | GGAACGCA | 0.23
97 | ATTGTAGA | 0.0824
98 | ATCGATGA | -0.0837
99 | CTCGACCA | -0.0786
100 | ACGAGCAG | 0.383
101 | GCGTATCA | 0.114
102 | GCTGCGAA | 0.0942
103 | CCCGTATA | 0.471
104 | ATACGTAC | 0.342

Row | Sequence | PBM E-score
105 | ACCGAAAT | 0.15
106 | CTTACCTA | -0.117
107 | AACGCTTG | -0.121
108 | AATACGGC | 0.268
109 | GGTTGTCA | -0.195
110 | GTAGGTCA | -0.0922
111 | GACGACTA | -0.121
112 | ATGATGAC | -0.0358
113 | CTTCGTCA | 0.117
114 | CACGACGA | 0.108
115 | ACGTAGTC | -0.158
116 | CTACGAAG | 0.297
117 | ACAACGAC | 0.295
118 | ACGAGCGT | 0.389
119 | CCTCCTTA | 0.032
120 | CGCTACGA | 0.456
121 | CGTCGTTC | 0.479
122 | CTGCGGGA | -0.163
123 | GGACTGGA | -0.323
124 | CGTTCAAG | 0.335
125 | AAGCTGGG | -0.271
126 | TGCACGAA | 0.109
127 | AACCTAGC | -0.09
128 | GAGTTGAA | 0.04
129 | AGCGAGCT | 0.309
130 | AAGCTCGC | 0.297

Row | Sequence | PBM E-score
131 | GGTATGAC | -0.125
132 | CGTACAGC | 0.427
133 | CCCTCAAA | -0.157
134 | GCCGTTCC | 0.444
135 | GGATACGA | 0.45
136 | CACTATCA | -0.0654
137 | ACGAACGA | 0.447
138 | AATGTCCG | 0.127
139 | CAGGCACG | -0.112
140 | GTACGGTA | 0.385
141 | CCGAGATA | 0.186
142 | AGCGAGGG | 0.249
143 | AACGATTA | 0.382
144 | CCGAGCCG | 0.227
145 | CTTTGGAC | -0.0902
146 | CCGTACCC | 0.433
147 | GCGGTAAA | 0.173
148 | CCGTACAG | 0.388
149 | CCTCGTAA | 0.446
150 | AAACGAAG | 0.457
151 | AAATCCTG | 0.015
152 | AGTCGTCG | 0.01
153 | AGCCGTAG | 0.0779
154 | GGTTCCGA | -0.00514
155 | GTCGTACA | 0.484
156 | AACGAGCC | 0.442

Row | Sequence | PBM E-score
157 | CCTTCCTC | -0.0948
158 | CGTCCGCC | -0.111
159 | GCGAAGCA | 0.0616
160 | ATGCAAAG | 0.0339
161 | CGTACTAG | 0.342
162 | AGGCCGAC | -0.106
163 | ACTCAGTC | -0.147
164 | AATGTACG | 0.331
165 | ACGCCAGG | 0.0457
166 | AGAGGGAT | -0.0615
167 | CGTTACGC | 0.256
168 | GAGTACGA | 0.426
169 | CCGGAACC | -0.0325
170 | AAAGAGGT | -0.244
171 | ACATGGGC | -0.263
172 | AATGGGCA | -0.0348
173 | ACGAACCG | 0.368
174 | TCGAGGAA | 0.101
175 | ACAGACCA | -0.0504
176 | AGAAACGG | 0.272
177 | ACCCTCGC | 0.194
178 | GGATCGTA | 0.434
179 | CTTCGTGC | 0.0216
180 | ATCGTTTG | 0.414
181 | ACAAACGC | 0.174
182 | CCGAGAAA | 0.247

Row | Sequence | PBM E-score
183 | AAACGAGA | 0.463
184 | GCGTTTCA | -0.0209
185 | GTCCGTCA | -0.131
186 | CTAAGCGA | 0.385
187 | CGTATGGA | 0.383
188 | ACGAGTTG | 0.371
189 | AACCGAGA | 0.312
190 | CGTTTAGC | 0.464
191 | CGCTTGGC | 0.0372
192 | AAGCGTTA | 0.00424
193 | GAGGGATC | -0.0216
194 | CCATACGG | 0.345
195 | ACGACTCT | 0.308
196 | CGACGGGA | 0.227
197 | TACGATCA | 0.443
198 | CTTCGTAC | 0.477
199 | ATCGAGAT | 0.0251
200 | CACGAAAG | -0.0739
201 | CAGGCCTA | -0.218
202 | GCAAACGA | 0.433
203 | AGCGAGTA | 0.363
204 | CGTATCAA | 0.386
205 | CGTACGGA | 0.373
206 | CGCACGTC | 0.00508
207 | GGATGGTA | -0.0324
208 | AGACGGGG | -0.0581

Row | Sequence | PBM E-score
209 | AGTGTACG | 0.389
210 | GCAGGGGC | -0.243
211 | ACTTACGG | 0.207
212 | AATCGAGG | 0.0537
213 | GGCGTAGA | 0.0225
214 | CGTTGTGC | 0.116
215 | GAAACGCC | 0.0403
216 | ACCAGAAG | -0.0736
217 | TACGAGGA | 0.466
218 | GCACGAAA | 0.103
219 | ACACGACG | 0.251
220 | TTCCACAA | -0.0103
221 | ATATACTG | 0.0789
222 | CTTTTATC | -0.0345
223 | CCCCGTAA | 0.211
224 | AGGCCGTA | 0.384
225 | GAACGGAC | 0.279
226 | CAAGCCGC | -0.0639
227 | CACGTACA | 0.216
